# Measurements taken from PubChem BioAssay.
# Several values for one entry are separate records, joined by “and”; a condition that tells them apart may be missing. Equal entries are not always repeated. Records with an inconclusive call do not appear. For some assays here: Results with a measured potency or affinity are listed apart. Activity calls are given as the source filed them. Unless noted, the limit is not given here; nearly all actives have AC50 up to about 26 µM.
# Columns and labels:
# [1] = rescue of polyQ-huntingtin neuronal dysfunction in worms, whole organism, C. elegans mechanosensory neurons, N-terminal huntingtin (AID 1599); conditions: touch response, stronger effect = higher value
# [2] = suppressors of polyglutamine aggregation in yeast, 75Q-TubH (AID 1616); conditions: S. cerevisiae 75Q-TubH polyglutamine aggregation suppression; stronger effect = higher value
# [3] = growth inhibition of DIPG glioma cells, dose response, cell-based, SU-DIPG-XVII, MIPE5.0, CellTiter-Glo, qHTS (AID 1347060); conditions: SU-DIPG-XVII viability, CellTiter-Glo ATP luminescence;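 as to AC50: cells exposed to compound for 48 hours before viability readout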
# [4] = growth inhibition of DIPG glioma cells, dose response, cell-based, SU-DIPG-XIII, MIPE4.0, CellTiter-Glo, qHTS (AID 1347061; cut-off not given, nearly all actives have AC50 up to about 37 µM;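 also: cells exposed to compound for 48 hours before readout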); conditions: SU-DIPG-XIII viability, CellTiter-Glo ATP luminescence
# [5] = growth inhibition of DIPG glioma cells, dose response, cell-based, JHH-DIPG-1, MIPE4.0, CellTiter-Glo, qHTS (AID 1347062; cut-off not given, nearly all actives have AC50 up to about 27 µM;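 as to AC50: cells exposed to compound for two days before readout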); conditions: JHH-DIPG-1 viability, CellTiter-Glo ATP luminescence
# [6] = growth inhibition of DIPG glioma cells, dose response, cell-based, SU-DIPG-IV, MIPE4.0, CellTiter-Glo, qHTS (AID 1347063; cut-off not given, nearly all actives have AC50 up to about 30 µM;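 also: compound exposure lasted 48 hours before the viability readout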); conditions: SU-DIPG-IV viability, CellTiter-Glo ATP luminescence
# [7] = viability loss in pontine glioma line – cell-based, SU-DIPG-XXV, MIPE5.0, CellTiter-Glo, qHTS, dose response (AID 1347065); conditions: CellTiter-Glo ATP luminescence;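 also: cells exposed to compound for 48 hours before ATP readout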
# [8] = LFS_MB_1R medulloblastoma cell growth inhibition, synergistic combos for chromothripsis tumors, cisplatin or BGB combos (AID 1671452; in the data active = inhibition above about 80%;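 also: cells exposed for 96 hours before readout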); conditions: LFS_MB_1R medulloblastoma cells, stronger effect = higher value
# [9] = MDA-MB-436 breast carcinoma cell growth inhibition, synergistic combos for chromothripsis tumors, BGB or cisplatin combos (AID 1671458; call rule not given here;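 also: cells exposed for 96 hours; 0% = vehicle DMSO and 100% = killing by high DMSO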); conditions: MDA-MB-436 breast carcinoma growth inhibition, drug combinations, stronger effect = higher value
# [10] = growth inhibition of BT084 medulloblastoma cells, cell-based, ICGC_MB145, cisplatin and BGB IC40 combos (AID 1671461; in the data active = inhibition above about 80%;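 also: cells exposed to drugs for 96 hours; 0% = vehicle DMSO and 100% = high DMSO full killing control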); conditions: drug combinations, stronger effect = higher value
# [11] = growth inhibition of RCMB18 medulloblastoma cells, cell-based, cisplatin and BGB IC40 combos (AID 1671462; in the data active = inhibition above about 80%;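 also: cells exposed to compound for four days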); conditions: stronger effect = higher value
# [12] = growth inhibition of CRL1545 osteosarcoma cells, cell-based, cisplatin and BGB IC20 combos (AID 1671464; in the data active = inhibition above about 80%;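 also: cells exposed to compound for 96 hours before readout; 0% = vehicle DMSO and 100% = high DMSO killing control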); conditions: stronger effect = higher value
# [13] = reducers of polyQ inclusions in PC12 cells, cell-based, NGF-treated PC12, GFPQ80 (AID 1614); conditions: PC12 NGF-treated GFP-polyQ80 inclusion reduction;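 also: lower means fewer inclusions and 0 means no inclusions at all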
# [14] = hESC survival regulators, cell-based (AID 493140; call rule not given here;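 also: cells exposed to compounds for four days before counting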); conditions: human embryonic stem cell survival screen; stronger effect = higher value
# [15] = SU-DIPG-VI glioma cell viability, MIPE4.0 library, CellTiter-Glo luminescence, qHTS (AID 1347066; cut-off not given, nearly all actives have AC50 up to about 30 µM;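 also: cells exposed to compound for 48 hours before readout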); conditions: CellTiter-Glo ATP luminescence
# [16] = JHH-DIPG-1 glioma cell viability, MIPE5.0 library, CellTiter-Glo luminescence, qHTS (AID 1347067); conditions: JHH-DIPG-1 glioma viability, CellTiter-Glo ATP luminescence;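 also: cells exposed to compound for 48 hours before readout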
# [17] = SU-DIPG-XXV glioma cell viability, MIPE5.0 library, qHTS (AID 1347068; cut-off not given, nearly all actives have IC50 up to about 30 µM)
# [18] = test system: Hepatitis C virus NS3 helicase; assay: HCV NS3 helicase inhibitors, primary screen, biochemical, fluorescence polarization, LOPAC1280 library (AID 687035; in the data active = inhibition above about 37%); conditions: Purified HCV NS3 helicase, Cy5-dT15 ssDNA binding fluorescence polarization; stronger effect = higher value; concentration not given here
# [19] = Cy5 fluorescence quenching or enhancement artefacts, artefact control for HCV NS3 helicase inhibitor project, biochemical, LOPAC1280 (AID 687037; call rule not given here); conditions: Cy5-DNA-NS3h complex fluorescence interference counterscreen
# [20] = phospholipid biosynthesis inhibitors in animal cells, primary screen, cell-based, LOPAC library, screen 4 (AID 1347384; call rule not given here); conditions: phospholipid biosynthesis inhibition screen, at 10 µM
# [21] = measured here: combination with cisplatin, at 0.5 µM
structure (smiles),measurement,setting,value
S=c1nc[nH]c2nc[nH]c12,rescue above control,[1],-8.7
same,aggregation suppression score,[2],1.29
same,AC50,[3],1.18 µM (active)
same,outcome,[4],inactive
same,AC50,[5],0.935 µM (active)
same,outcome,[6],inactive
same,AC50,[7],5.25 µM (active)
same,inhibition,[8]; at 0.5 µM,-9.9% (inactive) and -33.2% (inactive) and -36.1% (inactive)
same,inhibition,"[8]; measured here: combination with BGB IC40, at 0.05 µM",14.7% and -35.7% and -8.62%
same,inhibition,[8]; [21],-4.25% and -33.8% and -75.5%
same,inhibition,"[8]; measured here: combination with cisplatin, at 5 µM",-15.4% and -37% and -57.5%
same,inhibition,[9]; at 0.5 µM,-2.57% (inactive) and -1.27% (inactive) and 12.1% (inactive)
same,inhibition,"[9]; measured here: BGB combination, at 0.5 µM",-26.2% and -7.09% and 10.3%
same,inhibition,"[9]; measured here: BGB combination, at 5 µM",19.5% and 16% and 25.5%
same,inhibition,"[9]; measured here: cisplatin combination, at 0.5 µM",-2.23% and -7.71% and 3.05%
same,inhibition,"[9]; measured here: cisplatin combination, at 5 µM",44.5% and 28.1% and 46.1%
same,inhibition,[10]; at 0.5 µM,-23.3% (inactive) and -12% (inactive) and -13.4% (inactive)
same,inhibition,"[10]; cisplatin combination, at 0.5 µM",-28% and -16.1% and -18.3%
same,inhibition,"[10]; cisplatin combination, at 5 µM",-59.7% and -17.4% and -65.5%
same,inhibition,"[10]; measured here: BGB IC40 combination 0.05 uM, at 0.05 µM",-9.27% and 73.7% and -6.21%
same,inhibition,"[10]; single agent, at 5 µM",-10.1% and 19.3% and -6.27%
same,inhibition,[11]; at 0.5 µM,0.61% (inactive) and -7.44% (inactive) and -22.1% (inactive)
same,inhibition,"[11]; cisplatin combo, at 5 µM",12.2% and -28% and -29.1%
same,inhibition,"[11]; measured here: BGB IC40 combination, at 0.05 µM",0.705% and 3.13% and 5.02%
same,inhibition,[11]; [21],30% and -22% and -77.2%
same,inhibition,"[11]; single agent, at 5 µM",-40.6% and 41.7% and -25.7%
same,inhibition,[12]; at 0.5 µM,-26.3% (inactive) and -12.8% (inactive) and -43.8% (inactive)
same,inhibition,"[12]; measured here: with BGB IC20 combination, at 0.5 µM",-10.8% and -54.5% and -18%
same,inhibition,"[12]; measured here: with cisplatin IC20 combination, at 0.5 µM",-34% and 8.01% and -56.8%
same,inhibition,"[12]; single agent, at 0.05 µM",2.04% and -10.4% and -14.2%
same,inhibition,"[12]; single agent, at 5 µM",33.1% and 21.8% and 31.5%
CCCc1cc(=O)[nH]c(=S)[nH]1,rescue above control,[1],-2.2
same,inclusion score,[13],2
same,aggregation suppression score,[2],1.14
same,survival,[14],31.3 (inactive)
same,outcome,[3],inactive
same,outcome,[4],inactive
same,outcome,[5],inactive
same,outcome,[6],inactive
same,outcome,[7],inactive
same,outcome,[15],inactive
N[C@@H](Cc1cc(I)c(Oc2cc(I)c(O)c(I)c2)c(I)c1)C(=O)O,outcome,[3],inactive
same,outcome,[4],inactive
same,outcome,[5],inactive
same,outcome,[7],inactive
same,outcome,[16],inactive
same,outcome,[17],inactive
CC1=NS(=O)(=O)c2cc(Cl)ccc2N1,survival,[14],11.5 (inactive)
same,inhibition,[18],-1% (inactive)
same,fluorescence ratio (interference),[19],1 (inactive)
same,outcome,[20],inactive
CC(COc1ccccc1)N(CCCl)Cc1ccccc1 (stereo unspecified),rescue above control,[1],11.3
same,aggregation suppression score,[2],0.789
same,survival,[14],5.08 (inactive)
same,inhibition,[18],-1% (inactive)
same,fluorescence ratio (interference),[19],1 (inactive)
same,outcome,[3],inactive
same,outcome,[4],inactive
same,outcome,[5],inactive
same,outcome,[7],inactive
same,outcome,[15],inactive
same,outcome,[16],inactive
same,outcome,[17],inactive
CN=C(NC#N)NCCSCc1nc[nH]c1C,rescue above control,[1],-9.17
same,inclusion score,[13],2
same,aggregation suppression score,[2],1.05
same,inhibition,[18],0% (inactive)
same,fluorescence ratio (interference),[19],1 (inactive)
same,outcome,[20],inactive
O=C(C1CCCCC1)N1CC(=O)N2CCc3ccccc3C2C1 (stereo unspecified),rescue above control,[1],-8.41
same,inclusion score,[13],2
same,aggregation suppression score,[2],0.607
same,survival,[14],12.2 (inactive)
same,inhibition,[18],-3% (inactive)
same,fluorescence ratio (interference),[19],1 (inactive)
same,AC50,[3],26.3 µM (active)
same,outcome,[4],inactive
same,outcome,[5],inactive
same,outcome,[6],inactive
same,outcome,[7],inactive
same,outcome,[15],inactive
same,outcome,[16],inactive
same,outcome,[17],inactive
same,outcome,[20],inactive
O=C(O)c1cccnc1,rescue above control,[1],2.74
same,inclusion score,[13],2
same,aggregation suppression score,[2],1.88
same,survival,[14],4 (inactive)
same,outcome,[3],inactive
same,outcome,[4],inactive
same,outcome,[5],inactive
same,outcome,[7],inactive
same,outcome,[15],inactive
same,outcome,[16],inactive
same,outcome,[17],inactive
CC(C)C(=O)Nc1ccc([N+](=O)[O-])c(C(F)(F)F)c1,rescue above control,[1],0
same,aggregation suppression score,[2],0.664
same,survival,[14],18.4 (inactive)
same,inhibition,[18],-1% (inactive)
same,fluorescence ratio (interference),[19],1 (inactive)
same,outcome,[3],inactive
same,outcome,[4],inactive
same,AC50,[5],18.7 µM (active)
same,outcome,[15],inactive
same,outcome,[16],inactive
same,outcome,[17],inactive
same,outcome,[20],inactive
CCCCNc1cc(C(=O)O)cc(S(N)(=O)=O)c1Oc1ccccc1,rescue above control,[1],-11.4
same,inclusion score,[13],2
same,aggregation suppression score,[2],1.32
same,survival,[14],12.6 (inactive)
same,inhibition,[18],-3% (inactive)
same,fluorescence ratio (interference),[19],0.9 (inactive)
same,outcome,[3],inactive
same,outcome,[4],inactive
same,outcome,[5],inactive
same,outcome,[6],inactive
same,outcome,[7],inactive
same,outcome,[15],inactive
same,outcome,[16],inactive
same,outcome,[17],inactive
same,outcome,[20],inactive
NCCc1ccc(O)c(O)c1,rescue above control,[1],0.54
same,inclusion score,[13],2
same,aggregation suppression score,[2],1.6
same,inhibition,[18],-4% (inactive)
same,fluorescence ratio (interference),[19],1 (inactive)
same,outcome,[3],inactive
same,outcome,[4],inactive
same,outcome,[6],inactive
same,outcome,[15],inactive
same,outcome,[16],inactive
same,outcome,[17],inactive
same,outcome,[20],inactive
CCc1cc(C(N)=S)ccn1,rescue above control,[1],-3.77
same,inclusion score,[13],2
same,aggregation suppression score,[2],1.09
same,survival,[14],9.25 (inactive)
same,outcome,[3],inactive
same,outcome,[4],inactive
same,outcome,[5],inactive
same,outcome,[6],inactive
same,outcome,[7],inactive
same,outcome,[15],inactive
same,outcome,[16],inactive
same,outcome,[17],inactive
OC(Cn1cncn1)(Cn1cncn1)c1ccc(F)cc1F,rescue above control,[1],-3.31
same,inclusion score,[13],2
same,aggregation suppression score,[2],0.253
same,outcome,[3],inactive
same,outcome,[4],inactive
same,outcome,[5],inactive
same,outcome,[6],inactive
same,outcome,[7],inactive
same,outcome,[15],inactive
same,outcome,[16],inactive
same,outcome,[17],inactive
CC12CC3CC(C)(C1)CC(N)(C3)C2,rescue above control,[1],-2.96
same,inclusion score,[13],2
same,aggregation suppression score,[2],1.45
same,survival,[14],11.7 (inactive)
same,inhibition,[18],-2% (inactive)
same,fluorescence ratio (interference),[19],1 (inactive)
same,AC50,[5],3.32 µM (active)
same,outcome,[7],inactive
same,outcome,[15],inactive
same,outcome,[16],inactive
same,outcome,[17],inactive
same,outcome,[20],inactive
CC(C[N+](C)(C)C)OC(N)=O (stereo unspecified),rescue above control,[1],20.6
same,inclusion score,[13],2
same,aggregation suppression score,[2],1.26
same,survival,[14],18.5 (inactive)
same,inhibition,[18],-2% (inactive)
same,fluorescence ratio (interference),[19],1 (inactive)
same,outcome,[3],inactive
same,outcome,[4],inactive
same,outcome,[5],inactive
same,outcome,[15],inactive
same,outcome,[16],inactive
same,outcome,[17],inactive
same,outcome,[20],inactive
CC1=C(/C=C/C(C)=C/C=C/C(C)=C/C(=O)O)C(C)(C)CCC1,rescue above control,[1],3.71
same,aggregation suppression score,[2],0.795
same,survival,[14],12.6 (inactive) and 136 (inactive)
same,inhibition,[18],-1% (inactive)
same,fluorescence ratio (interference),[19],0.9 (inactive)
same,outcome,[5],inactive
same,outcome,[16],inactive
same,outcome,[17],inactive
same,outcome,[20],inactive
